{
  "source": "PubChem BioAssay (NCATS)",
  "key": {"[1]": {"assay": "AP1 Signaling Pathway (AID 357; active = well fitted curve in either direction with a large enough effect, not every such curve was filed as active)", "how_it_was_run": "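Beta-lactamase reporter under AP-1 response element, ME-180 background. Stimulus: EC50 EGF. Compound exposure 5 h, 37 °C. Detection: CCF4, 2.5 h RT, 460/530 nm. Values: AC50 from titration.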"}, "[2]": {"assay": "Stat Signaling Pathway (AID 446; active = well fitted curve in either direction with a large enough effect, not every such curve was filed as active;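 as to all read-outs here: ME-180 cervical cancer cells given 40 pM IL-6 alongside compound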)", "how_it_was_run": "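FRET read-out (405 nm excitation, 460/530 nm emission) of a beta-lactamase reporter under a STAT-inducible element in ME-180 cervical carcinoma cells. Cells with compound receive 40 pM IL-6 for 5 h. Values are normalised to AC90 stimulation and AC90 JAK-inhibitor controls.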"}, "[3]": {"target": "Glucocorticoid receptor (Homo sapiens) (UniProt P04150)", "sequence (P04150 whole entry, looked up, the tested form may be a part)": "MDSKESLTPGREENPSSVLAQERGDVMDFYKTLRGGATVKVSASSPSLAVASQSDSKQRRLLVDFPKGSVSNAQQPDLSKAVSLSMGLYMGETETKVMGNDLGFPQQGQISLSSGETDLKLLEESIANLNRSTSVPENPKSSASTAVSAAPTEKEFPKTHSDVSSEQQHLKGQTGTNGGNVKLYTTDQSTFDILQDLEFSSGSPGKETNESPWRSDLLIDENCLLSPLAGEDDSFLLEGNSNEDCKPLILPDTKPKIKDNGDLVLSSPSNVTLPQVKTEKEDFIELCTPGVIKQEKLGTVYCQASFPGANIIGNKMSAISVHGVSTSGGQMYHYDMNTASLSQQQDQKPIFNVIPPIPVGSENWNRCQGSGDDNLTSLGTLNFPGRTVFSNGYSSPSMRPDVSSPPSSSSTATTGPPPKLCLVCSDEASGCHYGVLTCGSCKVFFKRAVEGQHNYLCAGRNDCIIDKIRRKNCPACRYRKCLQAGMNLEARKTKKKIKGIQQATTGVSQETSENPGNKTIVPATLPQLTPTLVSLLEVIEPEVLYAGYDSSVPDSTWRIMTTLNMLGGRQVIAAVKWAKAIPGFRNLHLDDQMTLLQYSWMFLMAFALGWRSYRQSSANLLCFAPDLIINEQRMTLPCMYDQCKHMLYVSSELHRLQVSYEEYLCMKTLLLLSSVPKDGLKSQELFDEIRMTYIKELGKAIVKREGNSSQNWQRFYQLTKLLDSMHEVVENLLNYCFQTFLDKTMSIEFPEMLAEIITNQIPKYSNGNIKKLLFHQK", "assay": "GR-GFP Redistribution (AID 450;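 active = compounds whose dose series gives a full or clear partial fitted curve of increased nuclear translocation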; as to all read-outs here: potency is read from the fitted curve at half-maximal effect)", "conditions": "U2OS GR-GFP nuclear translocation, laser cytometry, 2 h"}, "[4]": {"target": "Glucocorticoid receptor (Homo sapiens) (UniProt P04150)", "assay": "GR-EFC Redistribution (AID 451; calls by dose curve; as to all read-outs here: potency is read from the fitted curve at half-maximal effect)", "conditions": "CHO-K1 GR-EFC translocation, beta-gal luminescence, 2 h", "how_it_was_run": "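Translocation of GR-ED fusion to nuclear EA restores b-gal, read by luminescence after 1 h room-temperature detection. Engineered CHO-K1 biosensor cells, 1,000/well, exposed 2 h at 37 C to titrations up to 46 uM final.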"}, "[5]": {"target": "Mitogen-activated protein kinase 10 (Mus musculus) (UniProt Q61831)", "assay": "JNK3 AlphaScreen Assay (AID 530; active = well fitted curve in either direction with a large enough effect, not every such curve was filed as active;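 as to all read-outs here: kinase came from lysate of stimulated human HepG2 cells; signal reports phosphorylation of biotinylated GST-cJun 1-79 at Ser73 with 10 µM ATP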)", "how_it_was_run": "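qHTS titrations with 15 min compound pre-incubation before adding ATP (10 uM final). Read-out: AlphaScreen of Ser73-phosphorylated biotin-GST-cJun using HepG2 lysate JNK3 activated by IL-1β and TNFα.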"}, "[6]": {"assay": "qHTS Assay for Lipid Storage Modulators (AID 1519; calls by dose curve)", "conditions": "Drosophila S3 cells, BODIPY lipid droplet/cell ratio, laser cytometry, cells loaded with oleic acid; for activity change, negative = inhibition: at 25.7 µM (top of the series)", "how_it_was_run": "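Cells seeded at 5,000 per well were treated with compounds over a concentration series and loaded with oleic acid (400 uM, as added). Lipid droplet fluorescence (488 nm excitation, 500-530 nm channel) was read by laser-scanning cytometry and normalized to 20 uM Triacsin C.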"}, "[7]": {"target": "ATP-dependent 6-phosphofructokinase (Trypanosoma brucei brucei) (UniProt O15648)", "sequence (O15648 whole entry, looked up)": "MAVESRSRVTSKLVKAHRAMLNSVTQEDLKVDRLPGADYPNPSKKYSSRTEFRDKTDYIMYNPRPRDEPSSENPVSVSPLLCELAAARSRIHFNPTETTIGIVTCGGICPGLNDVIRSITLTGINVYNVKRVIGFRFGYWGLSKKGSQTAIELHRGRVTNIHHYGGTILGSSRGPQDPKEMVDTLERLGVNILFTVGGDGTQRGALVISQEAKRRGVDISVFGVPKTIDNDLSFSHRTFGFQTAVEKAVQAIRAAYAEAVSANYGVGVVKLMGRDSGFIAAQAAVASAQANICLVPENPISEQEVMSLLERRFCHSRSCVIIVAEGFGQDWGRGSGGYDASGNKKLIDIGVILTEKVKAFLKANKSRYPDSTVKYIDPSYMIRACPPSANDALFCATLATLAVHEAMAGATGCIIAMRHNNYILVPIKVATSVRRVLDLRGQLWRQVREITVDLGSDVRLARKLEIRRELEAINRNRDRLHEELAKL", "assay": "qHTS Assay to Find Inhibitors of T. brucei phosphofructokinase: hit validation (AID 492961);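 as to all read-outs here: luminescence reports ADP formed as PFK phosphorylates fructose-6-phosphate with ATP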", "how_it_was_run": "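In this biochemical qHTS validation, titrated compounds were tested against 1.25 nM PFK with 0.1 mM ATP and 0.5 mM F6P. Percent activity came from controls lacking or containing enzyme.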"}, "[8]": {"target": "Luciferin 4-monooxygenase (Photinus pyralis) (UniProt P08659)", "sequence (P08659 whole entry, looked up)": "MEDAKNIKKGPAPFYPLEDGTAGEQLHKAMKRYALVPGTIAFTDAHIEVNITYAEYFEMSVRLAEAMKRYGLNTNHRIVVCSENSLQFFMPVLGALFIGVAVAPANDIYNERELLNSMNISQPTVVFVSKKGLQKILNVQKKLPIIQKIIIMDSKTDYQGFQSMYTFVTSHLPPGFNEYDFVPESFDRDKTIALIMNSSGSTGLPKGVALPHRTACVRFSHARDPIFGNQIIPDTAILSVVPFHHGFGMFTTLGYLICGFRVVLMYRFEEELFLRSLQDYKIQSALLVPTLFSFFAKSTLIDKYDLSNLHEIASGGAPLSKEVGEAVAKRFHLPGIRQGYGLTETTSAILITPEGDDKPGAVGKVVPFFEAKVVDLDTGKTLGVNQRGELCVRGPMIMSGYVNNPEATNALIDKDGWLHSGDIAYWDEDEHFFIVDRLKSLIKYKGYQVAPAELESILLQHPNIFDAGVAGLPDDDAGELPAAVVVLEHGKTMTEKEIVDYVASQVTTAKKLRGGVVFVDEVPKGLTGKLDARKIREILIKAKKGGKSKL", "assay": "Biochemical firefly luciferase enzyme assay for NPC (AID 624030);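 as to all read-outs here: purified P. pyralis luciferase at 10 nM with luciferin and ATP substrate; nearly all actives have a fitted effect of over 70% in size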", "how_it_was_run": "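Direct inhibition of firefly luciferase enzyme (10 nM final, 50 mM Tris Acetate) assessed by luminescence within 5 minutes. Percent activity scaled between DMSO and PTC124 positive control, with concentration-effect curves classified by fit quality and response.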"}, "[9]": {"assay": "qHTS profiling for inhibitors of Plasmodium falciparum proliferation (AID 504749); also: potency is read from the fitted curve at half-maximal effect; as to all read-outs here: nearly all actives have a fitted effect of over 60% in size", "conditions": "P. falciparum in erythrocytes, SYBR Green DNA, 72 h; for activity, negative = inhibition: at 12.8 µM (top of the series)", "how_it_was_run": "(§1)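 SYBR Green fluorescence of parasite DNA, read after lysis and overnight dark incubation, measured growth over 72 h in erythrocyte culture at 0.3% parasitemia and 2.5% hematocrit. Data normalised to DMSO and 0.29 uM artemisinin, with plate-drift correction.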"}, "[10]": {"tested_on": "CP238", "assay": "qHTS profiling for inhibitors of Plasmodium falciparum proliferation (AID 504749)", "conditions": "P. falciparum in erythrocytes, SYBR Green DNA, 72 h; series mostly up to 12.8 µM", "how_it_was_run": "as §1"}, "[11]": {"tested_on": "CP252", "assay": "qHTS profiling for inhibitors of Plasmodium falciparum proliferation (AID 504749)", "conditions": "P. falciparum in erythrocytes, SYBR Green DNA, 72 h; series mostly up to 12.8 µM", "how_it_was_run": "as §1"}, "[12]": {"tested_on": "DIV14", "assay": "qHTS profiling for inhibitors of Plasmodium falciparum proliferation (AID 504749)", "conditions": "P. falciparum in erythrocytes, SYBR Green DNA, 72 h; series mostly up to 12.8 µM", "how_it_was_run": "as §1"}, "[13]": {"tested_on": "N140", "assay": "qHTS profiling for inhibitors of Plasmodium falciparum proliferation (AID 504749)", "conditions": "P. falciparum in erythrocytes, SYBR Green DNA, 72 h; series mostly up to 12.8 µM", "how_it_was_run": "as §1"}, "[14]": {"tested_on": "SC27B", "assay": "qHTS profiling for inhibitors of Plasmodium falciparum proliferation (AID 504749)", "conditions": "P. falciparum in erythrocytes, SYBR Green DNA, 72 h; series mostly up to 12.8 µM", "how_it_was_run": "as §1"}, "[15]": {"tested_on": "W2", "assay": "qHTS profiling for inhibitors of Plasmodium falciparum proliferation (AID 504749)", "conditions": "P. falciparum in erythrocytes, SYBR Green DNA, 72 h; series mostly up to 12.8 µM", "how_it_was_run": "as §1"}, "[16]": {"assay": "NFAT Signaling Pathway (AID 444; active = well fitted curve in either direction with a large enough effect, not every such curve was filed as active)", "conditions": "Jurkat NFAT-bla M1, carbachol, beta-lactamase ratio, 5 h; at 17.2 µM (top of the series) unless noted", "how_it_was_run": "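Read-out: CCF4 FRET ratio (460 nm/530 nm) after 1 h RT dye loading, used for %activity and AC50 from titration series. Cells: Jurkat NFAT-β-lactamase/M1 line, treated with compound plus 1 uM carbachol for 5 h, 37 °C.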"}, "[17]": {"target": "Ubiquitin carboxyl-terminal hydrolase 1 (Homo sapiens) (UniProt O94782)", "sequence (O94782 whole entry, looked up)": "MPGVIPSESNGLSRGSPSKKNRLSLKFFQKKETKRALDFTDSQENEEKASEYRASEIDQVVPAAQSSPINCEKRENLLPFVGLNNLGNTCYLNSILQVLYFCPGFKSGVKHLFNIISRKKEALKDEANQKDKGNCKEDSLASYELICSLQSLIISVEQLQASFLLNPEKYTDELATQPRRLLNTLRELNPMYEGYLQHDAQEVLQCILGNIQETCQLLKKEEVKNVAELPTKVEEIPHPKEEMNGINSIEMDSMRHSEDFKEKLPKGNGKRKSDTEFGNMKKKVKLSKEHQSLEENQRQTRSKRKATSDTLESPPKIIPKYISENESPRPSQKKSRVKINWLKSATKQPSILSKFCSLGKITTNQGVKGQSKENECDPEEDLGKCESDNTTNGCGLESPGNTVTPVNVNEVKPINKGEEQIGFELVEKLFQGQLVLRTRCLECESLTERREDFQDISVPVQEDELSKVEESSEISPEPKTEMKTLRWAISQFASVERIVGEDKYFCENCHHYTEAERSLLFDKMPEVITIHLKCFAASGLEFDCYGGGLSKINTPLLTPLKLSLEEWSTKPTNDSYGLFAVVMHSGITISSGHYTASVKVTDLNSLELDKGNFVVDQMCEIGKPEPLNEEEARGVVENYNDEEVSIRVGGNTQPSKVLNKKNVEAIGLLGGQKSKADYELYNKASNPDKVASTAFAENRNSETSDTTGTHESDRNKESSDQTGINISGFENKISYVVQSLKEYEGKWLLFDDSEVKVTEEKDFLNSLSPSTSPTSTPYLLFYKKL", "assay": "Inhibitors of USP1/UAF1: Pilot qHTS (AID 504865)", "how_it_was_run": "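Deubiquitinase activity followed as kinetic rhodamine fluorescence release from 150 nM Ub-Rho. 1 nM USP1/UAF1 with compound, after 15 min room-temperature preincubation, in HEPES pH 7.8 buffer containing TCEP, EDTA, BSA and Tween-20.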"}, "[18]": {"tested_on": "C2A", "assay": "qHTS profiling for inhibitors of Plasmodium falciparum proliferation (AID 504749)", "conditions": "P. falciparum in erythrocytes, SYBR Green DNA, 72 h; series mostly up to 12.8 µM", "how_it_was_run": "as §1"}, "[19]": {"tested_on": "JCK", "assay": "qHTS profiling for inhibitors of Plasmodium falciparum proliferation (AID 504749)", "conditions": "P. falciparum in erythrocytes, SYBR Green DNA, 72 h; series mostly up to 12.8 µM", "how_it_was_run": "as §1"}, "[20]": {"conditions": "measured here: cell count channel max response"}, "[21]": {"conditions": "measured here: lipid channel max response"}},
  "note": "Results filed as inconclusive are left out. Where a call stands in place of a potency, no number is given. Calls of active or inactive are those of the source. Unless noted, calls follow the shape of the dose curve; as a rule, active = well fitted curve in the direction sought with a large enough effect; inconclusive = small, poorly fitted or top-dose-only effect, or another doubt; inactive = no such curve, though single readings can be large; an effect the other way counts as inactive or inconclusive.",
  "data": [
    {"smiles": "Clc1ccc([C@H](Cn2ccnc2)OCc2c(Cl)cccc2Cl)c(Cl)c1", "values": [
      {"measurement": "outcome", "setting": "[1]", "value": "inactive"},
      {"measurement": "outcome", "setting": "[2]", "value": "inactive"},
      {"measurement": "Potency", "setting": "[3]", "value": "> 20.6 µM (inactive)"},
      {"measurement": "Potency", "setting": "[4]", "value": "> 20.6 µM (inactive)"},
      {"measurement": "Potency", "setting": "[5]", "value": "inactive"},
      {"measurement": "activity change, negative = inhibition", "setting": "[6]", "value": "-0.836% (inactive)"},
      {"measurement": "max response", "setting": "[6]; [20]", "value": -18.9, "unit": "%"},
      {"measurement": "max response", "setting": "[6]; [21]", "value": -21.7, "unit": "%"},
      {"measurement": "outcome", "setting": "[7]", "value": "inactive"},
      {"measurement": "Potency", "setting": "[8]", "value": "inactive"},
      {"measurement": "Potency", "setting": "[9]; parasite line B", "value": "3.16 µM (active)"},
      {"measurement": "Potency", "setting": "[10]", "value": "3.55 µM (active)"},
      {"measurement": "Potency", "setting": "[11]", "value": "3.16 µM (active)"},
      {"measurement": "Potency", "setting": "[12]", "value": "5.1 µM (active)"},
      {"measurement": "Potency", "setting": "[13]", "value": "3.16 µM (active)"},
      {"measurement": "Potency", "setting": "[14]", "value": "1.58 µM (active)"},
      {"measurement": "Potency", "setting": "[15]", "value": "2.03 µM (active)"}
    ]},
    {"smiles": "CO[C@]1(NC(=O)[C@H](C(=O)O)c2ccc(O)cc2)C(=O)N2C(C(=O)O)=C(CSc3nnnn3C)CO[C@H]21", "values": [
      {"measurement": "activity change, negative = inhibition", "setting": "[16]", "value": "6.17% (inactive)"},
      {"measurement": "outcome", "setting": "[2]", "value": "inactive"},
      {"measurement": "Potency", "setting": "[3]", "value": "> 20.6 µM (inactive)"},
      {"measurement": "Potency", "setting": "[4]", "value": "> 20.6 µM (inactive)"},
      {"measurement": "Potency", "setting": "[5]", "value": "inactive"},
      {"measurement": "activity change, negative = inhibition", "setting": "[6]", "value": "-4% (inactive)"},
      {"measurement": "max response", "setting": "[6]; [20]", "value": -7.15, "unit": "%"},
      {"measurement": "max response", "setting": "[6]; [21]", "value": -8.95, "unit": "%"},
      {"measurement": "outcome", "setting": "[7]", "value": "inactive"},
      {"measurement": "Potency", "setting": "[17]", "value": "inactive"},
      {"measurement": "Potency", "setting": "[8]", "value": "inactive"},
      {"measurement": "activity, negative = inhibition", "setting": "[9]; parasite line A", "value": "8.42% (inactive)"},
      {"measurement": "activity, negative = inhibition", "setting": "[9]; parasite line B", "value": "2.41% (inactive)"},
      {"measurement": "Potency", "setting": "[18]", "value": "inactive"},
      {"measurement": "Potency", "setting": "[10]", "value": "inactive"},
      {"measurement": "Potency", "setting": "[11]", "value": "inactive"},
      {"measurement": "Potency", "setting": "[12]", "value": "inactive"},
      {"measurement": "Potency", "setting": "[19]", "value": "inactive"},
      {"measurement": "Potency", "setting": "[13]", "value": "inactive"},
      {"measurement": "Potency", "setting": "[14]", "value": "inactive"},
      {"measurement": "Potency", "setting": "[15]", "value": "inactive"}
    ]},
    {"smiles": "CC#C[C@@]1(O)CC[C@H]2[C@@H]3CCC4=CC(=O)CCC4=C3[C@H](c3ccc(N(C)C)cc3)C[C@]21C", "values": [
      {"measurement": "outcome", "setting": "[1]", "value": "inactive"},
      {"measurement": "activity change, negative = inhibition", "setting": "[16]", "value": "15.9% (inactive)"},
      {"measurement": "outcome", "setting": "[2]", "value": "inactive"},
      {"measurement": "activity change, negative = inhibition", "setting": "[6]", "value": "0.174% (inactive)"},
      {"measurement": "max response", "setting": "[6]; [20]", "value": -7.59, "unit": "%"},
      {"measurement": "max response", "setting": "[6]; [21]", "value": -5.96, "unit": "%"}
    ]},
    {"smiles": "CCN(CCCCOC(=O)c1ccc(OC)c(OC)c1)[C@@H](C)Cc1ccc(OC)cc1", "values": [
      {"measurement": "outcome", "setting": "[1]", "value": "inactive"},
      {"measurement": "outcome", "setting": "[2]", "value": "inactive"},
      {"measurement": "Potency", "setting": "[3]", "value": "> 20.6 µM (inactive)"},
      {"measurement": "Potency", "setting": "[4]", "value": "> 20.6 µM (inactive)"},
      {"measurement": "Potency", "setting": "[5]", "value": "inactive"},
      {"measurement": "activity change, negative = inhibition", "setting": "[6]", "value": "-1.1% (inactive)"},
      {"measurement": "max response", "setting": "[6]; [20]", "value": -7.41, "unit": "%"},
      {"measurement": "max response", "setting": "[6]; [21]", "value": -6.28, "unit": "%"},
      {"measurement": "outcome", "setting": "[7]", "value": "inactive"},
      {"measurement": "Potency", "setting": "[17]", "value": "inactive"},
      {"measurement": "Potency", "setting": "[8]", "value": "inactive"},
      {"measurement": "activity, negative = inhibition", "setting": "[9]; parasite line A", "value": "-10.8% (inactive)"},
      {"measurement": "activity, negative = inhibition", "setting": "[9]; parasite line B", "value": "-8.1% (inactive)"},
      {"measurement": "Potency", "setting": "[18]", "value": "inactive"},
      {"measurement": "Potency", "setting": "[10]", "value": "inactive"},
      {"measurement": "Potency", "setting": "[11]", "value": "inactive"},
      {"measurement": "Potency", "setting": "[19]", "value": "inactive"},
      {"measurement": "Potency", "setting": "[13]", "value": "inactive"},
      {"measurement": "Potency", "setting": "[14]", "value": "inactive"}
    ]}
  ]
}
